# A selection: hits, their analogues and other compounds. The true share with any hit is near 19%.
# IL1B secr inh – inhibitors of inflammasome signaling (IL-1 beta secretion); 360,000 tested, 4.7% active; activity change, % at 57.5 µM; THP-1 LPS/ATP IL-1B secretion, AlphaLISA, 16 h; stronger effect = lower value; in the data active = activity change below about -50%; inconclusive = mostly about -30% to -49%
#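 Secreted IL-1B measured by AlphaLISA bead assay after 16 h compound exposure of THP-1 cells; compounds (final up to 57.5 uM) added 1 h before LPS (250 ng/mL) and ATP (1.25 mM) stimulation; lower signal means less secretion.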
# ELG1 repair inh – inhibitors of ELG1-dependent DNA repair in HEK293T cells | HEK293T ELG1-luciferase reporter, luminescence, 16 h; DNA damage induced by 5-fluorouridine | AID 504467 | Potency, µM (titrated, usually from 46.1 µM), without a hit: at the highest dose activity change, negative = inhibition, actives largely listed as inhibitors | 330,000 tested, 2.3% active; note: potency is the fitted concentration of half-maximal effect; nearly all actives have a fitted effect of over 55% in size
#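 Overnight (16 hr) co-exposure of 2,000 cells/well to 5-fluorouridine and compound at 37 °C preceded detection. Luciferase was quantified via ONE-Glo luminescence; loss of signal denotes inhibition.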
# HT1080-NT tox – kills 2HG-producing HT-1080-NT fibrosarcoma cells | Potency, µM (series often up to 46.1 µM), without a hit: at the highest dose activity, negative = less viability, most hits filed as cytotoxic | 360,000 tested, 1.6% active | AID 686970 | HT-1080-NT fibrosarcoma viability, CellTiter-Glo ATP luminescence, 48 h;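 note: NT is the 2HG producing partner of a matched IDH1 knockdown line; potency is the fitted concentration of half-maximal effect; 0% = DMSO-treated cells and -100% = media-only wells without cells; nearly all actives have a fitted effect of over 55% in size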
#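 750 cells/well, RPMI + 5% FBS; 2 h settle, compound pin-transfer, 48 h at 37 degrees C. CellTiter-Glo 10 min RT, luminescence. Normalized to DMSO and media-only wells.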
# HT1080 IDH1KD tx – kills HT-1080 cells with IDH1 knockdown. HT-1080 IDH1 knockdown viability, ATP luminescence, 48 h. Potency, µM (highest dose often 46.1 µM), for the others: top-dose activity, negative = toxicity, actives largely listed as cytotoxic. 360,000 tested, 2% active. AID 686971;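 note: potency is the fitted concentration of half-maximal effect; 0% = DMSO wells and -100% = cell-free medium wells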
#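 Using the IDH1-knockdown HT-1080 line run in the same batch and compound series as the NT line, viability after 48 h at 37 °C was determined by CellTiter-Glo luminescence and expressed as % activity.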
# DT40 TDP1 no CPT – qHTS for Inhibitors of human tyrosyl-DNA phosphodiesterase 1 (TDP1): qHTS in cells in absence of CPT | DT40 Tdp1-/- hTDP1 cells, no CPT, ATP luminescence, 48 h | Potency, µM (titrated, usually from 46.2 µM), without a hit: at the highest dose activity change, negative = growth inhibition, usual class: inhibitors | 420,000 tested, 15% active; note: potency is the fitted concentration of half-maximal effect; nearly all actives have a fitted effect of over 55% in size
#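 DT40 Tdp1-/-;hTDP1 cells, no CPT (DMSO vehicle only), 400 cells/well; compounds pin-transferred; ≥48 hr, 37 °C; CellTiter-Glo 30 min RT dark, luminescence read.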
# TDP1 cell CPT – growth inhibition of DT40 Tdp1-/-;hTDP1 cells with camptothecin (screen for TDP1 inhibitors) | 420,000 tested, 12% active | Potency, µM (doses to about 46.2 µM), without a hit: at the top dose activity change, negative = growth inhibition, hits mostly inhibitors | chicken DT40 Tdp1-/-;hTDP1 cells + 20 nM CPT, ATP luminescence, 48 h | AID 686979; note: potency is the fitted concentration of half-maximal effect; nearly all actives have a fitted effect of over 55% in size
#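 Cell growth measured by CellTiter-Glo luminescence after a minimum 48 h, 37 C compound exposure with 20 nM CPT in Tdp1-knockout DT40 cells stably expressing hTDP1, seeded 400/well; qHTS titration format.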
# Numbers without * were called inactive; i = inactive; ? = inconclusive; · = not tested or not shown. Unless noted, calls come from the whole dose curve; as a rule, active = well fitted curve in the direction sought with a large enough effect; inconclusive = small, poorly fitted or top-dose-only effect, or another doubt; inactive = no such curve, though single readings can be large; an effect the other way counts as inactive or inconclusive. Unless noted, % is set by controls: 0 for no effect and ±100 for the full control effect.
SMILES,IL1B secr inh,ELG1 repair inh,HT1080-NT tox,HT1080 IDH1KD tx,DT40 TDP1 no CPT,TDP1 cell CPT
CN(C(=O)c1ccc2c(c1)N(Cc1ccc(F)cc1)C(=O)c1ccccc1S2(=O)=O)C1CCCCC1,·,·,·,·,16.4µM*,23.1µM*
Cc1ccc(CNS(=O)(=O)c2ccc(-c3cnc(C4CC4)o3)cc2)cc1,10.1,-0.5%,0.0%,2.7%,?,?
O=C(NCC(=O)N1CCCCCCC1)c1ccc(Cl)c(Cl)c1,16.1,·,3.3%,7.2%,?,-16.6%
NC(=O)CN(c1ccc(Oc2ccccc2)cc1)S(=O)(=O)c1ccccc1,17.5,-12.5%,-3.9%,-13.1%,?,20.6µM*
Cc1noc(C)c1CSCc1ccc(Cl)cc1,0.2,4.9%,9.7%,13.8%,2.1%,-14.5%
COc1ccc(C2=Nc3ccccc3N(C(=O)c3ccc4ncccc4c3)C2C(=O)NC(C)(C)C)cc1 (centres undefined),0.7,·,-12.3%,?,23.1µM*,13µM*
COc1cccc(C(=O)NCC(c2ccc(N(C)C)cc2)N2CCOCC2)c1OC (centres undefined),·,·,·,·,16.4µM*,14.6µM*
Cc1nnc(SCC(=O)Nc2cccc(Br)c2)s1,11.8,15.4%,-1.1%,-1.1%,8.4%,10.7%
CC(C)n1ncc2c(C(=O)N3CCN(Cc4ccc(Br)s4)CC3)cc(C3CC3)nc21,?,?,-1.5%,0.2%,23.1µM*,25.9µM*
O=C(CCS(=O)(=O)c1ccc(F)cc1)Nc1ccc(N2CCN(Cc3ccccc3)CC2)cc1,14.9,-7.1%,-1.5%,5.9%,?,?
O=S1(=O)CC(N2CCCC2)CN1CCc1ccccc1 (centres undefined),-18.2,·,18.1%,4.1%,-9.1%,-19.7%
O=C(C[C@@H]1C/C=C\CC[C@H](Cc2ccc(F)cc2)C(=O)OC[C@@H](Cc2ccccc2)NC1=O)NCCO,7.6,-5.3%,18.1%,4.3%,?,?
CC(C)Cc1nnc(NC(=O)CCC(=O)N2CCN(c3ccc([N+](=O)[O-])cc3)CC2)s1,-11.2,9.2µM*,?,-3.3%,18.4µM*,14.6µM*
CCOc1ccc(N2CC(c3nc4ccccc4n3Cc3cccc(Cl)c3)CC2=O)cc1 (centres undefined),·,·,·,·,16.4µM*,?
Cc1ccn2cc(-c3cccc(NS(C)(=O)=O)c3)nc2c1,?,?,-0.1%,-3.2%,-24.1%,-12.9%
O=C(COC(=O)c1ccc(Cl)c(S(=O)(=O)NCc2ccccc2)c1)NC1CC1,-4.7,?,8.5%,5.2%,2.0%,-16.4%
Cc1ccccc1-c1csc(C(C)(O)c2ccc(F)c(F)c2)n1 (centres undefined),13.2,·,-21.0%,?,?,?
Cc1onc(-c2c(F)cccc2Cl)c1C(=O)N1CCCc2ccccc21,16.8,-21.2%,?,?,18.4µM*,?
Cc1nnc2c(SC(C)C)nc3ccccc3n12,-14.2,7.9%,?,?,?,?
CC(=O)c1ccc(N2CCN(S(=O)(=O)c3ccc(-c4coc(C)n4)cc3)CC2)cc1,·,·,·,·,-21.7%,-22.2%
COc1ccc(S(=O)(=O)N(CC(N)=O)C2CCCCC2)cc1Cl,-0.3,-1.6%,-1.0%,0.9%,?,23.1µM*
COc1cc2nc(N3CCN(C)CC3)nc(NC3CC3)c2cc1OC,·,·,-8.9%,-11.7%,10µM*,11.2µM*
CC(=O)c1sc(NC(=O)CCS(=O)(=O)c2ccc(F)cc2)nc1C,-94.1*,·,?,?,2.91µM*,2.59µM*
CSc1ncccc1C(=O)N(C)CC(=O)Nc1cccc(F)c1,20.2,14.1%,29.1%,-1.0%,2.2%,-0.4%
COc1ccc2[nH]c(=O)c(-c3nnn(-c4ccc(Cl)nc4)n3)cc2c1,14.4,·,0.8%,2.5%,?,11.6µM*
SMILES,IL1B secr inh,ELG1 repair inh,HT1080-NT tox,HT1080 IDH1KD tx,DT40 TDP1 no CPT,TDP1 cell CPT
Cc1cccn2c(NCc3ccc4c(c3)OCO4)c(-c3ccc(O)cc3)nc12,-3.4,?,-12.4%,-1.4%,-27.3%,-3.9%
O=c1[nH]c(C2CCN(S(=O)(=O)Cc3ccccc3)CC2)nc2c1nnn2Cc1cccc(Cl)c1,-12.2,-7.8%,?,?,18.4µM*,16.4µM*
CCOc1ccc(C2CC(c3ccc(F)cc3)n3ncnc3N2)cc1 (centres undefined),-12.1,-1.2%,3.7%,3.4%,20.6µM*,?
CC(C)(C)OC(=O)N1CCC[C@@H]1CO,-10.9,14.4%,-2.7%,2.6%,8.9%,-2.8%
CC(=O)Nc1ccc(OCC(=O)NCCc2ccccc2)cc1,22.6,?,3.6%,?,8.8%,18.0%
C#CCn1c(S(=O)(=O)Cc2ccccc2Cl)nc(-c2ccccc2)c1-c1ccccc1,?,1.3%,-0.6%,-7.2%,?,18.4µM*
Cc1c(N2CCCC2)cc2c(c1NC(=O)c1ccccc1Cl)C(C)(C)CC2(C)C,-14.8,-8.6%,-18.3%,-23.7%,14.6µM*,?
Cc1ccc(C#N)c(SCCN2CCCCC2)n1,-9.6,-7.2%,8.8%,10.8%,-9.1%,11.0%
CCCCn1c(=N)n(CC(=O)C(C)(C)C)c2ccccc21,0.0,0.1%,-26.4%,?,?,23.1µM*
CCc1ccc(/C=N/NC(=S)NCCc2ccccc2)cc1,13.3,-3.0%,0.7%,-3.7%,16.4µM*,?
CCCS(=O)(=O)c1ncc(Cl)c(C(=O)N2CCN(c3ccc(OC)cc3)CC2)n1,·,·,·,·,3.66µM*,2.06µM*
C[C@@H](NC(=O)[C@@H]1Cc2ccccc2CN1C(=O)OC(C)(C)C)C(=O)NC1CCCCC1,22.6,-0.5%,13.6%,14.0%,-3.2%,3.7%
CCCn1c(=N)n(CC(=O)C(C)(C)C)c2ccccc21,-6.9,1.1%,-13.4%,-16.3%,?,?

# Screens deposited in PubChem BioAssay by National Center for Advancing Translational Sciences (NCATS).
